Activity calls are given as the source filed them. Rule for the calls: active = hit-call score of the fitted dose curve at least 0.9, where 1 is the maximum; inactive = score below 0.9.
Experiments:
[1] = ATG_AP_1_CIS: Attagene CIS-FACTORIAL HepG2 Assay for human Activator Protein 1 (AP-1) (AID 2282931); details: HepG2 Attagene cis-factorial AP-1 reporter mRNA; actives raise or lower the signal
Method in brief: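 Readout is reporter transcript level from endogenous transcription factor activity, quantified by RT-PCR with fluorescent primer extension and capillary electrophoresis. Transiently transfected HepG2 cells, 24 h exposure. Curves fitted both directions versus DMSO.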

[2] = ATG_BRE_CIS: Attagene CIS-FACTORIAL HepG2 Assay for human Bone Morphogenetic Protein (BMP) Response Element (BRE) (AID 2282933); details: HepG2 BMP response element reporter, Attagene transcription factor profiling; actives raise or lower the signal
Method in brief: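 A HepG2 multiplex reporter system measured inducible reporter mRNA 24 h post-dosing. Detection: RT-PCR, 6-FAM primer extension, HpaI digestion, capillary electrophoresis. Activity fitted bidirectionally relative to DMSO.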

[3] = target: Retinoic acid receptor alpha (Homo sapiens) (UniProt P10276); experiment: ATG_DR5_RAR_CIS: Attagene CIS-FACTORIAL HepG2 Assay for human Retinoic Acid Receptor Alpha (RARE), DR5 submotif (AID 2282934); details: HepG2 Attagene cis-factorial RARE DR5 reporter, mRNA; actives raise or lower the signal;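 for AC50: reporter responds to endogenous RAR alpha beta and gamma in HepG2 not RARA alone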
Method in brief: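 After 24 h of chemical exposure, transiently transfected HepG2 cells were lysed for total RNA; the DR5-regulated reporter transcript was quantified via RT-PCR and capillary electrophoresis, with activity fitted bidirectionally against DMSO.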

[4] = target: Transcription factor E2F1 (Homo sapiens) (UniProt Q01094); experiment: ATG_E2F_CIS: Attagene CIS-FACTORIAL HepG2 Assay for human E2F Transcription Factor 1 (AID 2282935); details: HepG2 Attagene cis-reporter, E2F reporter RNA transcripts; actives raise or lower the signal
Method in brief: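 Liver-derived HepG2 cells expressing transfected promoter-driven reporter units received test chemical for 24 hours. Signal gains or losses were fitted bidirectionally against DMSO.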

[5] = ATG_E_Box_CIS: Attagene CIS-FACTORIAL HepG2 Assay for human Enhancer Box (E-box) (AID 2282936); details: HepG2 E-box cis-reporter transcription, actives raise or lower the signal
Method in brief: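 In this cell-based setup, HepG2 cells bearing transfected promoter-driven reporter units were exposed to chemicals for 24 h; reporter transcripts were amplified, 6-FAM-labelled, cut with HpaI and sized by capillary electrophoresis.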

[6] = ATG_M_61_CIS: Attagene CIS-FACTORIAL HepG2 Assay for M61 Transcription Factor (Internal Marker) (AID 2282937); details: HepG2 Attagene CIS-FACTORIAL M61 internal marker reporter; actives raise or lower the signal
Method in brief: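 Readout is reporter mRNA by RT-PCR, fluorescent primer extension and capillary electrophoresis, with gain or loss fitted relative to DMSO. Transfected HepG2 cells carrying endogenous-TF-driven cis reporters were exposed to chemicals for 24 hours.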

[7] = ATG_EGR_CIS: Attagene CIS-FACTORIAL HepG2 Assay for human Early Growth Response 1 (EGR1) (AID 2282938); details: HepG2 Attagene CIS-FACTORIAL EGR reporter mRNA; actives raise or lower the signal
Method in brief: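 After 24 h compound exposure, RNA from reporter-transfected HepG2 cells was reverse-transcribed, PCR-amplified, fluorescently labelled and resolved by capillary electrophoresis. EGR1 reporter transcript changes, up or down, were fitted against DMSO, reflecting endogenous transcription-factor activity.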

[8] = ATG_M_19_CIS: Attagene CIS-FACTORIAL HepG2 Assay for M19 Transcription Factor (Internal Marker) (AID 2282939); details: HepG2 Attagene CIS-FACTORIAL M19 internal marker reporter; actives raise or lower the signal
Method in brief: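 Chemical-treated HepG2 (24 h) with MRTU constructs; reporter transcripts detected by fluorescent RT-PCR fragment analysis on capillary electrophoresis. Internal background marker, DMSO as baseline.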

[9] = ATG_ERE_CIS: Attagene CIS-FACTORIAL HepG2 Assay for Estrogen Response Element (ERE) (AID 2282940); details: HepG2 ERE cis-reporter, Attagene RNA transcript; actives raise or lower the signal
Method in brief: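 Human liver cells (HepG2) bearing transiently transfected, promoter-regulated reporter units were exposed 24 h. Reporter mRNA induction was detected by capillary electrophoresis of labelled RT-PCR products and fitted bidirectionally to DMSO.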

[10] = ATG_Ets_CIS: Attagene CIS-FACTORIAL HepG2 Assay for human Erythroblast Transformation Specific (ETS) (AID 2282941); details: HepG2 ETS cis-reporter transcription, actives raise or lower the signal
Method in brief: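 Multiplexed reporter transcript profiling: HepG2, 24 h treatment, total RNA to cDNA, PCR, 6-FAM labelling, HpaI cut, capillary electrophoresis. Gain- or loss-of-signal fitted against DMSO.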

[11] = target: Hepatocyte nuclear factor 3-beta (Homo sapiens) (UniProt Q9Y261); experiment: ATG_FoxA2_CIS: Attagene CIS-FACTORIAL HepG2 Assay for human Forkhead box A2 (FOXA2) (AID 2282942); details: HepG2 cis-reporter transcription factor activity, 24 h; actives raise or lower the signal
Method in brief: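 Endogenous transcription factor activity is captured via cis-element-driven reporter transcripts in transfected HepG2. Total RNA taken at 24 h post-dosing; labelled RT-PCR products resolved by capillary electrophoresis. Gain or loss fitted versus DMSO.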

[12] = ATG_FoxO_CIS: Attagene CIS-FACTORIAL HepG2 Assay for human Forkhead box O (FoxO) (AID 2282943); details: HepG2 Attagene cis-reporter, FoxO element, mRNA; actives raise or lower the signal
Method in brief: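 Transfected HepG2 reporter cells exposed to test chemical for 24 h; reporter RNA measured by reverse transcription, PCR and fluorescent capillary electrophoresis; curves fitted for increases and decreases against DMSO.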

[13] = ATG_GATA_CIS: Attagene CIS-FACTORIAL HepG2 Assay for human GATA Binding Protein (AID 2282944); details: HepG2 GATA cis-element reporter, Attagene multiplex mRNA; actives raise or lower the signal
Method in brief: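 Transfected cis-reporter HepG2 cells were treated with chemicals for 24 hours. Total RNA was then converted to cDNA, amplified with reporter-specific primers and analysed by fluorescent capillary electrophoresis, using DMSO-treated wells as baseline.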

[14] = ATG_GLI_CIS: Attagene CIS-FACTORIAL HepG2 Assay for human Zinc Finger Protein GLI1 (AID 2282945); details: HepG2, Attagene cis-factorial reporter mRNA, GLI element; actives raise or lower the signal
Method in brief: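 Transiently transfected HepG2 cells report endogenous transcription factor activity via cis-element-driven reporter units. After 24 h compound exposure, reporter mRNA was measured by RT-PCR with capillary electrophoresis; bidirectional fitting against DMSO baseline.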

[15] = ATG_GRE_CIS: Attagene CIS-FACTORIAL HepG2 Assay for human Glucocorticoid Response Elements (GRE) (AID 2282947); details: HepG2 GRE cis-reporter, Attagene multiplex mRNA; actives raise or lower the signal
Method in brief: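 Fluorescence intensity of reporter-specific cDNA fragments, separated by capillary electrophoresis, provides the signal. Constructs carry cis-regulating promoters in transiently transfected HepG2 liver cells; 24 h incubation; fitting is bidirectional against DMSO.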

[16] = ATG_ISRE_CIS: Attagene CIS-FACTORIAL HepG2 Assay for human Interferon Regulatory Factor 1 (IRF1) binding to an Interferon-Stimulated Response Element (ISRE) (AID 2282948); details: HepG2 ISRE cis-reporter (Attagene), mRNA transcription readout; actives raise or lower the signal
Method in brief: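 Signal reflects induction or loss of ISRE-linked reporter mRNA in transiently transfected HepG2 cells after a 24 h treatment, detected by fluorescent RT-PCR fragments on capillary electrophoresis and normalised to DMSO.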

[17] = ATG_M_32_CIS: Attagene CIS-FACTORIAL HepG2 Assay for M32 Transcription Factor (Internal Marker) (AID 2282949); details: HepG2 Attagene cis-factorial M32 reporter, mRNA; actives raise or lower the signal;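 note: background control marker of the multiplexed CIS panel rather than a real target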
Method in brief: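 HepG2 transfectants (cis-regulated reporter transcription units) dosed 24 h. Reporter mRNA by RT-PCR plus CE, analysed as gain or loss relative to DMSO.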

[18] = ATG_M_06_CIS: Attagene CIS-FACTORIAL HepG2 Assay for M06 Transcription Factor (Internal Marker) (AID 2282950); details: HepG2 Attagene CIS-FACTORIAL M06 internal marker reporter; actives raise or lower the signal
Method in brief: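 Cells (HepG2, transiently carrying cis-driven reporter units) receive chemical for 24 h before RNA isolation. Reporter cDNA is PCR-amplified, FAM-labelled by primer extension, HpaI-digested and sized on a capillary analyser.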

[19] = target: Bile acid receptor (Homo sapiens) (UniProt Q96RI1); experiment: ATG_IR1_CIS: Attagene CIS-FACTORIAL HepG2 Assay for human Nuclear Receptor Subfamily 1 Group H Member 4 (NR1H4), IR1 submotif (AID 2282946); details: IR1 reporter transcription, actives raise or lower the signal
Method in brief: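 Fluorescence of capillary-separated, HpaI-digested RT-PCR reporter products gave IR1-element mRNA induction in HepG2 cells 24 h after dosing. Endogenous transcription factors drove the cis-regulated reporters; activity was fitted bidirectionally against DMSO.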

[20] = ATG_AP_2_CIS: Attagene CIS-FACTORIAL HepG2 Assay for human Activator Protein 2 (AP-2) (AID 2282932); details: HepG2 AP-2 cis-reporter, Attagene transcription factor profiling; actives raise or lower the signal
Method in brief: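 Liver-derived HepG2 line, cis-reporter system measuring endogenous factors; 24 h dosing; reporter mRNA detected by fluorescent RT-PCR and capillary electrophoresis.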

Measured: AC50

Chain of Hepatocyte nuclear factor 3-beta (Homo sapiens) (Q9Y261 whole entry, looked up): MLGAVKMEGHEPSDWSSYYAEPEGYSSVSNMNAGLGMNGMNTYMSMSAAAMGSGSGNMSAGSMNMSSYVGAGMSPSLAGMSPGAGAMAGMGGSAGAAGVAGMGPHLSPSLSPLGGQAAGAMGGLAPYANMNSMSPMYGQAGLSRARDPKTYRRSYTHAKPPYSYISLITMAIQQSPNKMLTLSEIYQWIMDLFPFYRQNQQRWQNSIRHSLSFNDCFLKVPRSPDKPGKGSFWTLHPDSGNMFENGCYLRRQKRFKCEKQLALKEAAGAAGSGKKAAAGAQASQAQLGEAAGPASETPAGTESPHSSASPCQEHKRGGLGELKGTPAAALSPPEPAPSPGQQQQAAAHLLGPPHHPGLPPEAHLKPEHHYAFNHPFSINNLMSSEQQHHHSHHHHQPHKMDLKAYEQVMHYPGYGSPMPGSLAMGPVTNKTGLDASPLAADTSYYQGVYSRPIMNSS
Chain of Bile acid receptor (Homo sapiens) (Q96RI1 whole entry, looked up): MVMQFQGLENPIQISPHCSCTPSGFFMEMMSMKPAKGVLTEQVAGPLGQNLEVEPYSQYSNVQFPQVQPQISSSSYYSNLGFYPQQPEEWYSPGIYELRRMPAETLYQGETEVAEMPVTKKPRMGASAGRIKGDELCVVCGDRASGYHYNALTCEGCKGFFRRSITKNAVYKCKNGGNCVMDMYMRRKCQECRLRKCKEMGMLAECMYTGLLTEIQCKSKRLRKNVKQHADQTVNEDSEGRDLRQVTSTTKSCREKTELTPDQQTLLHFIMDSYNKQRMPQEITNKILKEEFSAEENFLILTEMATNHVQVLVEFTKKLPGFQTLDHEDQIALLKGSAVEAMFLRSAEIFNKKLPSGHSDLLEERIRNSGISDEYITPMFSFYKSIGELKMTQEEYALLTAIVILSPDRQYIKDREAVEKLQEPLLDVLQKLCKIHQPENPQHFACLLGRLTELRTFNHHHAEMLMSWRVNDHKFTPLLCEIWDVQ
Chain of Transcription factor E2F1 (Homo sapiens) (Q01094 whole entry, looked up): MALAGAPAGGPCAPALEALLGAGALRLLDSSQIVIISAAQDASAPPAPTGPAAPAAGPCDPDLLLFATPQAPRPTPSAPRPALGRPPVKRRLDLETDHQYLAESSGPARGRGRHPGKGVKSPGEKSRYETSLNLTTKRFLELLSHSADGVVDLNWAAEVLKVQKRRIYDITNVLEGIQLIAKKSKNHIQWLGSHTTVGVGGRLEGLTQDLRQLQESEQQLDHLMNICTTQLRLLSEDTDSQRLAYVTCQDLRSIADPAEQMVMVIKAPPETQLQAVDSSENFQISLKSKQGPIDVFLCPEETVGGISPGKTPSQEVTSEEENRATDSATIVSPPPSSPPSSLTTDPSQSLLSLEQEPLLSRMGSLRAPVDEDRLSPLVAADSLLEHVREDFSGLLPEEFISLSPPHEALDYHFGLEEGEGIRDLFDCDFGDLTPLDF
Chain of Retinoic acid receptor alpha (Homo sapiens) (P10276 whole entry, looked up): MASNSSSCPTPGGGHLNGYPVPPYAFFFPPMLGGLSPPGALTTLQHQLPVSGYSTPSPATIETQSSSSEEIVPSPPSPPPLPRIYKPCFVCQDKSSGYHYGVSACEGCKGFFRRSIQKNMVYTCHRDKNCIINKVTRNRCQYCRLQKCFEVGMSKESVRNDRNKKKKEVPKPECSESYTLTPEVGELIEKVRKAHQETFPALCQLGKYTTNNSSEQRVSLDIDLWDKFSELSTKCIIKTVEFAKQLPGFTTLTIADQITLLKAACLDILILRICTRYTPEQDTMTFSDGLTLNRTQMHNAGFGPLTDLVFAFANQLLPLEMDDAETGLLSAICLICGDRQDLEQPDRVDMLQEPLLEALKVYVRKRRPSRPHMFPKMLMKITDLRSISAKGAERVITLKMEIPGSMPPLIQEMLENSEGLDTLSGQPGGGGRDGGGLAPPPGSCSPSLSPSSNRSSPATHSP

O=P(O)(O)CN(CP(=O)(O)O)CP(=O)(O)O
not listed: [19] | [20]
inactive: all other assays above

NNC(=S)NN
not listed: [3] | [15] | [19] | [20]
inactive: all other assays above

CC(C)(OO)c1ccccc1
active: [3] 48.2 µM | [5] 55.2 µM
not listed: [20]
inactive: all other assays above

ClCc1ccccn1
not listed: [3] | [8] | [19]
inactive: all other assays above

O=S(=O)(c1ccc(Cl)cc1)c1ccc(Cl)cc1
active: [1] 35.8 µM
not listed: [3] | [19] | [20]
inactive: all other assays above

NC(=S)Nc1ccccc1
active: [9] 39.2 µM
not listed: [20]
inactive: all other assays above

CN(CCCC(=O)c1cccnc1)N=O
not listed: [3] | [20]
inactive: all other assays above

c1cc[c]([Hg][c]2ccccc2)cc1
active: [7] 26.4 µM
not listed: [1]
inactive: all other assays above

N#CN=C(N)N
not listed: [15] | [20]
inactive: all other assays above

From PubChem BioAssay (EPA / NIEHS)
